Compounds without any hit were thinned out: in the full panel of roughly 79,000, 15% have a hit. Rule as the data show it: active = growth inhibition above about 70%; inactive = the rest.
Key:
[1] = NCI Yeast Anticancer Drug Screen. Data for the rad50 strain (AID 155);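 also: 0% = growth of vehicle-only cultures of the same strain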; details: S. cerevisiae rad50 strain growth inhibition; at 50.0 µM; stronger effect = higher value
In short: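 Readout: growth inhibition relative to vehicle-treated cultures. Compound exposure was carried out in a genetically defined yeast strain deficient in DNA damage repair.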

[2] = NCI Yeast Anticancer Drug Screen. Data for the mec2-1 strain (AID 157); details: S. cerevisiae mec2-1 strain, at 50.0 µM, stronger effect = higher value
In short: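 Compounds were applied to mec2-1 yeast cells. Their growth was then compared with that of vehicle-treated cultures to give growth inhibition.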

[3] = NCI Yeast Anticancer Drug Screen. Data for the sgs1 mgt1 strain (AID 161);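 also: 0% = growth of cultures given vehicle only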; details: S. cerevisiae sgs1 mgt1 strain, at 50.0 µM, stronger effect = higher value
In short: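 Compounds are added to genetically altered yeast, and growth is compared with cultures given vehicle alone to give percent inhibition.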

[4] = NCI Yeast Anticancer Drug Screen. Data for the cln2 rad14 strain (AID 165);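 also: 0% = growth equal to vehicle treated cultures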; details: S. cerevisiae cln2 rad14 strain, at 50.0 µM, stronger effect = higher value
In short: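 Strain: cln2 rad14 yeast, altered in cell cycle control and DNA damage repair. Read-out: growth inhibition vs vehicle.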

[5] = NCI Yeast Anticancer Drug Screen. Data for the bub3 strain (AID 167); details: S. cerevisiae bub3 mutant strain, at 50.0 µM, stronger effect = higher value
In short: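 Readout: yeast growth inhibition, expressed relative to vehicle-only wells. The test organism is a mutant strain from a panel with lesions in DNA repair or checkpoint genes.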

[6] = NCI Yeast Anticancer Drug Screen. Data for the mlh1 rad18 strain (AID 175); details: S. cerevisiae mlh1 rad18 strain growth inhibition; at 50.0 µM; stronger effect = higher value
In short: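 A repair-deficient yeast strain is exposed to test compound, and growth is scored relative to vehicle-treated controls.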

Measured: growth inhibition

C[C@@H]1C(=O)CC2(O)[C@@]13C[C@@H](OC(=O)[C@@H]3O)[C@@H](C)[C@@]21COC1=O (some centres undefined)
inactive: [1] 13.8% | [2] 14.2% | [3] -20.6% | [4] -6.65% | [5] -28.1% | [6] -47.1%

CN1c2ccccc2C2CC(CC#N)CC(=O)C21 (centres undefined)
inactive: [1] 18.9% | [2] 13.7% | [3] -8.1% | [4] -12.2% | [5] -20.2% | [6] 20.2%

O=C1C=CC(=O)c2c1c1c(c3c2C2c4ccccc4C3c3ccccc32)C2c3ccccc3C1c1ccccc12
inactive: [1] -13.5% | [2] -16.1% | [3] 19.9% | [4] -8.25% | [5] -5.75% | [6] 12.7%

CN(C)Cc1cc(C(C)(C)C)cc(CNC2CCCCC2)c1O
inactive: [1] -2.9% | [2] -6.45% | [3] -26.9% | [4] -6.4% | [5] -24.4% | [6] 19.9%

ONc1ncnc2nc[nH]c12
inactive: [1] -8.65% | [2] 5.4% | [3] 3.8% | [4] -1.65% | [5] -2.45% | [6] -11.3%

O=C1CC2(CCCCC2)C(=O)N1c1cc([N+](=O)[O-])ccn1
inactive: [1] 25.4% | [2] 14.7% | [3] 0.8% | [4] 17.6% | [5] 10% | [6] 19.8%

NCCC(=O)NCCSSCCNC(=O)CCN
inactive: [1] -8.45% | [2] 11% | [3] 6.25% | [4] -16.8% | [5] 6.8% | [6] 15.1%

O=C(COc1ccc(Cl)cc1)Nc1ccc(S(=O)(=O)O)c2ccccc12
inactive: [1] 9% | [2] 0.6% | [3] -12.4% | [4] -5% | [5] 1.65% | [6] 13.4%

c1ccc(-c2nnc(-c3ccccn3)c3c2C[C@@H]2C[C@@H]4Cc5c(-c6ccccn6)nnc(-c6ccccn6)c5[C@@H]4[C@H]32)nc1
inactive: [1] -4.95% | [2] 0.1% | [3] -16.4% | [4] 9.25% | [5] 10.3% | [6] -17.4%

N#Cc1c(-c2ccco2)cc(-c2ccccc2)[nH]c1=O
inactive: [1] 31.8% | [2] 8.1% | [3] 18.1% | [4] 33.3% | [5] 9.7% | [6] 25.6%

CCOc1ccccc1NC(=O)CC1SC(=Nc2ccc([N+](=O)[O-])cc2)NC1=O (centres undefined)
inactive: [1] 24.6% | [2] 20.9% | [3] 10.3% | [4] 10.9% | [5] -13.3% | [6] -12.8%

COc1cc(O)c(C(=O)C2Cc3ccccc32)c(OC)c1 (centres undefined)
inactive: [1] -20.6% | [2] 12.5% | [3] 24.1% | [4] 21.6% | [5] 9.1% | [6] 41.8%

OCC1(F)CC1(c1ccccc1)c1ccccc1 (centres undefined)
inactive: [1] 0.45% | [2] -2.85% | [3] 7.45% | [4] 12.7% | [5] -13.4% | [6] -22.6%

CC(=O)NNc1nc(C)c(C(/C=C/c2ccccc2O)=N/N=C(N)N)s1
inactive: [1] -19.2% | [2] -19.4% | [3] -21.4% | [4] -7.1% | [5] -10.6% | [6] -33.2%

CC1(C)C=C(N2CCCCC2)C(=O)c2ccccc21
inactive: [1] -9.6% | [2] -2.25% | [3] -12.2% | [4] -16.4% | [5] -9.1% | [6] 5.15%

CCOC(=O)NC(=O)c1cn(CCN2CCN(C(=O)CCCCCCCCCCC(=O)N3CCN(CCn4cc(C(=O)NC(=O)OCC)c(=O)[nH]c4=O)CC3)CC2)c(=O)[nH]c1=O
inactive: [1] 16.4% | [2] 4.15% | [3] 11.2% | [4] -1.35% | [5] -3.45% | [6] 8.55%

O=C1CCC(=O)N1CCc1cccc2ccccc12
inactive: [1] 5.45% | [2] -1.1% | [3] 30.4% | [4] 5.4% | [5] 2.4% | [6] -9.35%

CN(C)C1=c2c(=O)n(C)c(=O)n(C)c2=NC2C=CC=CN12 (centres undefined)
inactive: [1] 10.8% | [2] 13.6% | [3] 17.4% | [4] 4.15% | [5] 15% | [6] 22.6%

CC(=O)NCCc1ccc(Cl)c(Cl)c1
inactive: [1] 13.6% | [2] -4.25% | [3] -5.95% | [4] -0.6% | [5] 3.35% | [6] -3.3%

From PubChem BioAssay (NCI)
